This note sets out measurements from PubChem BioAssay (NCI).

Holding throughout (assay): NCI-60 one-dose screen, 48 h (100 = growth as untreated, 0 = no growth, -100 = all killed)
What all share (conditions): 10 µM unless noted

Experiment [1] concerns RPMI-8226 leukemia.
In experiment [2] the test system is OVCAR-5 ovarian.
Experiment [3] relates to OVCAR-4 ovarian.
Experiment [4] relates to SK-OV-3 ovarian.
In experiment [5] the test system is OVCAR-3 ovarian.
The subject of experiment [6] is HS 578T breast.
Experiment [7] has as its system NCI/ADR-RES ovarian.
Experiment [8] concerns OVCAR-8 ovarian.
In experiment [9] the test system is IGROV1 ovarian.

Molecules are shown by their SMILES. This is part of a sample that, as a whole, favours compounds with a hit. Of some 83,000 tested, about 20% had one in any assay.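 Treatment: one concentration, 48 hours, 96-well format. Scoring: percent growth, with anything below 10 considered active.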 Values without a mark were called inactive. The source made the active and inactive calls.

As for `COc1ccc(C(=O)c2no[n+]([O-])c2C(=O)c2ccc(OC)cc2)cc1`, the growth was -68.1% (active) in experiment [1]; 89.8% in experiment [2]; -68.5% (active) in experiment [3]; 113% in experiment [4]; -100% (active) in [5]; 108% in [6]. The growth in experiment [7] was 96.2%.
For the molecule `COc1ccccc1C(=O)Nc1cccc(-c2cc(=O)c3c(OC)c(OC)c(OC)cc3o2)c1`, the growth in experiment [1] is 6.75% (active); in experiment [8], 38.7%; in experiment [2], 81.2%; in experiment [3], 59.1%; in experiment [4], 100%; in experiment [5], 51.3%. The growth was 23.6% in experiment [6] and 58.3% in experiment [7].
Turning to `CN(CCC#N)c1ccc(/C=C(\C#N)c2cccc(C(F)(F)F)c2)cc1`, the growth was 57.4% in experiment [1]; 76.1% in experiment [8]; 76.9% in [2]; 68.3% in experiment [3]; 98.1% in experiment [4]; 65.7% in experiment [9]. Also, the figures for the growth in experiment [5], in experiment [6] and in experiment [7] were 69.4%, 89.2% and 40.3%, respectively.
Take `O=C(Cc1ccccc1[N+](=O)[O-])c1ccc2c(c1)OCO2`: the growth is 104% in [8]; 102% in experiment [3]; 90.1% in experiment [4]; 114% in experiment [9]; 103% in experiment [5]; 93.3% in experiment [6]. In [7], the growth is 106%.
For the molecule `COC1=C(OC)C(=O)c2ccccc2C1=O`, the growth in experiment [1] was 97.5%; in experiment [8], 93.3%; in [2] it was 101%; in experiment [3], 74.9%; in experiment [4], 111%; in experiment [9], 104%. The growth in experiment [5] is 87.8%; in experiment [7], 94.3%.
Regarding `COc1cc(-c2nc(/C=C3/C(=O)Nc4ccccc43)c3ccccn23)cc(OC)c1OC`, the growth in [8] was 32.8%; in [2], 82.9%; in experiment [3], 76.4%; in [4], 74.2%; in experiment [9], 51.6%; in [5] it was -8.37% (active). The growth was 76.9% in experiment [6] and 47.2% in experiment [7].
As for `CCCCCCCCCCCCCCCCCC(=O)Nc1ccc(O)cc1`, the growth in experiment [1] was 77.8%; in experiment [8], 91.3%; in experiment [2], 117%; in experiment [3], 104%; in experiment [4], 98.8%; in [9] it was 105%. Moreover, the growth was 103% in [5], 104% in [6] and 95.4% in experiment [7].
Regarding `O=C(NCCCl)Nc1nccnc1OCc1ccc(F)cc1`, the growth in experiment [1] was 96.4%; in [8], 101%; in [2], 96.6%; in experiment [3], 104%; in experiment [4] it was 93.1%; in experiment [9], 107%. For the same molecule, the growth in [6] was 115%; in experiment [7] it was 104%.
As to `CCOP1(=O)CC(C)=C(Cl)C(P(=O)(O)O)C1` (configuration not stated), the growth in [1] was 81.9%; in experiment [8], 91.8%; in experiment [2], 94.8%; in experiment [3] it was 94.5%; in experiment [4], 110%; in experiment [5] it was 113%. In addition, the growth in experiment [6] was 107%; in [7], 96.1%.
On to `O=C(CN1CCN(c2cccc(Cl)c2)CC1)N1CCN(c2nnc(-c3ccc(Cl)cc3)c(-c3ccc(Cl)cc3)n2)CC1`, for which the growth in experiment [1] is -33.5% (active); in [2], 96.3%; in experiment [3], 76.8%; in experiment [4], 105%; in experiment [5] it was 72.6%; in experiment [6], 61.9%. Further, the growth in experiment [7] is 70.6%.
Regarding `O=C(/C=C/c1cccc(O)c1)c1cccc(-n2cc(-c3ccc(Cl)cc3)[nH]c2=O)c1`, the growth is -53.2% (active) in [1]; -2.92% (active) in [8]; -47.3% (active) in [2]; 10.4% in [3]; 37.7% in experiment [4]; -42.9% (active) in [9]. For the same molecule, the growth in experiment [5] was -79.7% (active); in experiment [6], -48.4% (active); in experiment [7] it was 3.39% (active).
As for `CC(=O)Oc1cc2ccccc2cc1C(C)C`, the growth in experiment [1] is 109%; in experiment [8], 104%; in experiment [2], 98.9%; in [3] it was 108%; in experiment [4], 104%; in [5] it was 115%. Besides, the growth in [6] was 99.8%; in experiment [7], 116%.
In the case of `Nc1cc2c(cc1Br)[nH]c(=O)c1ccccc12`, the growth in experiment [8] is 39.9%; in experiment [2] it was 94%; in [3] it was 24.8%; in experiment [4] it was 62.4%; in experiment [9], 19%; in experiment [5], 2.99% (active). The growth was 73.3% in experiment [6] and 63% in experiment [7].
For `COc1ccc2cnc(N)c(C#Cc3cc(C(=O)Nc4ccc(CN5CCN(C)CC5)c(C(F)(F)F)c4)cnc3C)c2c1`, the growth in experiment [1] is 48.1%; in experiment [8] it was 75.4%; in [3], 58.2%; in [4] it was 69.4%; in [9], 28.8%; in [5], 93%. Further, the growth in experiment [6] was -16.3% (active); in experiment [7], 78.1%.
